ANO1 block = TMEM16A chloride channel inhibitors, primary screen, cell-based, HTS; Anoctamin-1 (Mus musculus), Q8BHY3; HEK293 TMEM16A/YFP iodide influx fluorescence, ionomycin; normalized B-score (activity score, 25-100; higher = stronger inhibition) at 10 µM; actives 1.2% (n = 310,000); AID 588511, 2011;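 active = ratio plate-corrected score three or more library SD toward inhibition, starting fluorescence score within five deviations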;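 also: score derived from kinetic fluorescence span divided by baseline fluorescence per well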
PKA-R2B act = activators of PKA-R2B holoenzyme, primary screen, biochemical, fluorescence polarization, Cy5-IP20, human | PKA-R2B holoenzyme dissociation; R2B truncated from residue 108, S112A mutant; 0% DMSO only, 100% 113 µM cGMP | activation, % at 11.4 µM | actives 0.079% (n = 340,000) | AID 504700, 2011;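 active = activation above a cutoff set at the mean over all compounds plus 3 SD, cut at about 18% in these data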;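 also: higher means more holoenzyme dissociation and a rise in polarization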
CHT block = inhibitors of human choline transporter CHT; AID 488975, 2010; CHT-expressing cells, membrane potential dye, choline response; stronger effect = lower value; B-score at 10 µM; High affinity choline transporter 1 (Homo sapiens), Q9GZV3; actives 0.86% (n = 310,000);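 active = B-score over 3 SD under the library average, and starting fluorescence ratio not unusually high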;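 also: choline stimulus applied at its EC90 after an EC20 pre-addition; B-score computed on integrated fluorescence ratio after choline addition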
Target sequence (Q9GZV3 whole entry, looked up): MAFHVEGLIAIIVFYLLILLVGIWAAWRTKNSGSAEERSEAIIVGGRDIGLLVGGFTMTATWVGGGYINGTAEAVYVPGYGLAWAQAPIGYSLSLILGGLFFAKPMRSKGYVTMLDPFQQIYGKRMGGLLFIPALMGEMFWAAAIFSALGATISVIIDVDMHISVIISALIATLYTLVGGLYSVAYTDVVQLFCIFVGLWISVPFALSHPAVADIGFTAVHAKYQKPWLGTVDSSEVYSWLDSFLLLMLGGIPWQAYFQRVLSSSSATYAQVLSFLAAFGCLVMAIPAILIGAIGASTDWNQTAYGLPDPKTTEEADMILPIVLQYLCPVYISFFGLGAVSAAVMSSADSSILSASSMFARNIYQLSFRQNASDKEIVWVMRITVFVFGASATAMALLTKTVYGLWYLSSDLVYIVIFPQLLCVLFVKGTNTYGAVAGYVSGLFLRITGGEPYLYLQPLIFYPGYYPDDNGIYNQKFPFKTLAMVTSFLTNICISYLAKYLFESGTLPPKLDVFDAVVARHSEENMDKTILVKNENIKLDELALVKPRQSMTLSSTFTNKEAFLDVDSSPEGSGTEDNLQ
PKA-R1A activ = activators of PKA-R1A holoenzyme, primary screen, biochemical, fluorescence polarization, Cy5-IP20, bovine R1A, mouse PKAc; PKA-R1A dissociation; scaled: DMSO 0%, 113 µM cGMP 100%; activation, % at 11.4 µM; actives 0.083% (n = 340,000); AID 504707, 2011;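 active = percent activation above the mean of all tested compounds plus 3 SD, cut at about 19% in these data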;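 also: higher means more PKAc released from R1A so a rise in polarization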
CHT PAM = CHT positive allosteric modulators, primary screen, cell-based, membrane potential dye, choline EC20; High affinity choline transporter 1 (Homo sapiens), Q9GZV3; CHT-expressing cells; stronger effect = higher value; LV-AA mutant CHT in HEK293 cells; actives 0.49% (n = 310,000); B-score at 10 µM;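 active = initial fluorescence not abnormally high and integrated response B-score, plate-corrected, over 3 SD above library mean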
ANO1 activ = TMEM16A chloride channel activators or potentiators, primary screen, cell-based, HTS; Anoctamin-1 (Mus musculus), Q8BHY3; HEK293 TMEM16A/YFP-H148Q/I152L, iodide quench fluorescence; stronger effect = lower value; B-score at 10 µM; actives 0.3% (n = 340,000); AID 623877, 2012;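 active = fluorescence-ratio B-score plate-corrected deviation score at least 3 library SD below zero, with starting fluorescence score within 5 deviations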;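 also: channel opened by trigger with iodide after compound preincubation; score built on the fluorescence ratio of max minus min over baseline; more negative score means more quench and so TMEM16A activation or potentiation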
A number is an active result; 0 = inactive; - = not tested or not shown. Hits are enriched below; roughly 2.5% of the tested compounds scored in any of these assays.

SMILES | ANO1 block | PKA-R2B act | CHT block | PKA-R1A activ | CHT PAM | ANO1 activ
Cc1c(N=Nc2c(-c3ccc([N+](=O)[O-])cc3)[nH]n(C(N)=S)c2=O)cccc1[N+](=O)[O-] | - | 0 | - | 0 | - | 0
CCCN(CC(=O)Nc1ccc(F)c(F)c1F)C(=O)C1=COCCO1 | 0 | 0 | 0 | 0 | 0 | 0
CC1Oc2ccccc2N(CC(=O)NCCN2CCOCC2)C1=O (centres undefined) | 0 | 0 | 0 | 0 | 0 | 0
O=C(Nc1ccc(-c2noc(-c3ccccc3F)n2)cc1)c1cccs1 | 0 | 0 | 0 | 0 | 0 | 0
Cc1nn(Cc2ccc(C(=O)NC(C)(C)C)o2)c(C)c1Br | 25 | 0 | 0 | 0 | 0 | 0
CN(C)c1ncnc2c1C(c1ccccc1)C(C)(C)O2 (centres undefined) | - | 0 | - | 0 | - | 0
Cc1nnc2c(-c3ccccc3)nc3ccccc3n12 | 0 | 0 | 0 | 0 | 0 | -16
CCOC(=O)C(CSCC(=O)c1ccc(Br)cc1)NC(=O)OC(C)(C)C (centres undefined) | 100 | - | 0 | - | 0 | -
O=C(O)c1nn(Cc2nc3ccccc3o2)c(=O)c2ccccc12 | 0 | 0 | 0 | 0 | 0 | -4.84
COc1ccc2[nH]c3c(=O)n(/N=C/[C@H]4C(C)C=C(C)CC4C)c(=O)[nH]c3c2c1 (some centres undefined) | 0 | 0 | 0 | 0 | 0 | -16
CCOc1ccc(NC(=O)CN(C)C(=O)CN2C(=O)c3ccc([N+](=O)[O-])cc3C2=O)cc1OCC | - | 0 | - | 0 | - | 0
O=C(NC1CCCCC1)C(c1ccc(F)cc1)N(C(=O)c1cccs1)c1ccc2c(c1)OCO2 (centres undefined) | 0 | 0 | 0 | 0 | 0 | 0
CSc1nc2cc(Oc3cccc(Cl)c3Cl)c(Cl)cc2[nH]1 | 100 | 0 | 0 | 0 | 0 | 0
Cc1ccc[n+](CC(=O)c2ccc(NC(=O)c3ccccc3)cc2)c1C | 0 | - | 0 | - | 0 | 0
O=C(c1nc2ccccn2c1CN1CCC(Cc2ccccc2)CC1)N1CCCC1 | 0 | 0 | 0 | 0 | 0 | 0
CCOC(=O)N1CCN(C(=O)COC(=O)CNC(=O)c2ccc(OCC)c(OCC)c2)CC1 | - | 0 | - | 0 | - | 0
O=C(O)CCn1c(SCc2ccccc2)nc2ccccc21 | 0 | 0 | 0 | 0 | 0 | 0
CCOC(=O)CN1C(=O)NC(C)(c2ccc(OC(F)F)cc2)C1=O (centres undefined) | 25 | 0 | 0 | 0 | 0 | 0
Cc1cc(OC(=O)c2ccccc2C)c([N+](=O)[O-])c(=O)[nH]1 | 0 | 0 | 0 | 0 | 0 | 0
CN(CC1CCCO1)S(=O)(=O)c1ccc(C(=O)Nc2nc(-c3ccccn3)cs2)cc1 (centres undefined) | 25 | 0 | 0 | 0 | 0 | 0
CNC(=S)N/N=C/c1c2ccccc2c(Cl)c2ccccc12 | 0 | 0 | 0 | 0 | 0 | 0
Cc1ccc(CN/C=C/C(=O)c2ccc(Br)cc2)cc1 | 100 | 0 | 0 | 0 | 0 | 0
C#CCOCCOCCOCCNc1nc(N2CCN(C(=O)CCCCCCCCCCNC(=O)[C@H]([C@@H](C)CC)n3cc(CCCCN=C(N)N)nn3)CC2)nc(N2CCN(C(=O)CCCCCCCCCCNC(=O)[C@H](CCCCN)n3cc(C)nn3)CC2)n1 | 0 | - | 0 | - | 6.3 | -
CC(=O)c1cccc(OC(=O)Oc2cccc(C(C)=O)c2)c1 | - | 0 | - | 0 | - | 0
Clc1cccc(Cl)c1/C=C/c1nc2ccccc2[nH]1 | 25 | 0 | 0 | 0 | 0 | 0
CSCCC(NC(=O)c1ccccc1Cl)C(=O)N1CCN(c2ccccn2)CC1 (centres undefined) | 0 | 0 | 0 | 0 | 0 | 0

Screening data deposited in PubChem by several laboratories.
